Pf growth 48h: P. falciparum growth inhibition at 48 hours (one generation); P. falciparum luciferase growth in erythrocytes, 48 h; Potency, µM (highest dose often 28.7 µM), usual class: inhibitors; actives 5.9% (n = 310,000); AID 504832
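Erythrocytes infected with P. falciparum carrying an integrated firefly luciferase reporter (2% hematocrit, 0.1% parasitemia final) were exposed to compounds in RPMI 1640 with 0.5% Albumax at 37 C, 5% CO2. Growth inhibition was scored as reduced luminescence.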
AMA1 RON2 block: inhibitors of Plasmodium falciparum AMA1-RON2 interaction; actives 0.2% (n = 360,000); Potency, µM (top dose mostly 58.2 µM), most hits filed as inhibitors; AlphaScreen AMA1-biotinylated RON2 peptide binding; further: nearly all actives have a fitted effect of over 45% in size
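AMA1 (3D7) with his tag at 25 nM final met compounds first, then biotinylated RON2 peptide at 25 nM; detection used donor plus acceptor beads, 10 µg/mL apiece, read by AlphaScreen after 30 min at room temperature.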
HCV inh: inhibitors of hepatitis C virus infection; Huh7.5.1 HCVcc-Cre infection, luciferase reporter, 44 h; actives 3.4% (n = 340,000); AID 651820; Potency, µM (titrated, usually from 41.8 µM), hits mostly inhibitors
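Infectious HCV cell culture screen: compound-treated cells (1,000/well, pre-plated 4 h) are infected with HCVcc-Cre at roughly 0.5 moi and grown 44 h. Infection is quantified by luciferase signal after 15 min substrate incubation at room temperature.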
Pf growth 96h: P. falciparum growth inhibition at 96 hours; P. falciparum luciferase reporter growth, 96 h; actives 6.9% (n = 320,000); AID 504834; Potency, µM (titrated, usually from 28.7 µM), most hits filed as inhibitors
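Cell-based qHTS: luciferase-tagged P. falciparum in erythrocytes (2% hematocrit, 0.05% parasitemia final) incubated with compounds for 96 hours, 37 C, 5% CO2; luciferase detection reagent then added and luminescence measured.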
Hits are given with their value; . = inactive; ? = inconclusive; / = no result given; [ ] = remark or other dose. Shown are actives, neighbours in structure and some others; about 11% of the full set was active somewhere. The call rests on the fitted dose curve; in most records, active means well fitted curve in the direction sought with a large enough effect; inconclusive means small, poorly fitted or top-dose-only effect, or another doubt; inactive means no such curve, though single readings can be large; an effect the other way counts as inactive or inconclusive.

SMILES	Pf growth 48h	AMA1 RON2 block	HCV inh	Pf growth 96h
COCCCNCCCCOc1ccc(OCc2ccccc2)cc1	?	.	11.2µM	.
COc1ccc(OC)c(NC(=O)CCC(=O)Nc2nnc(C(C)C)s2)c1	.	.	.	.
CCOC(=O)C1=C(C)N=C2SC(C(=O)OC)=CC(=O)N2C1c1cc(OC)c(OC)c(OC)c1 (stereo not given)	4.7µM	.	.	.
CC(C)(C)c1ccc(OCCNCc2ccccc2)cc1	.	.	.	.
CCC(C)(C)n1nnnc1C(c1cc2cc(C)cc(C)c2[nH]c1=O)N1CCCC1 (stereo not given)	5.9µM	.	?	?
Cc1noc(C)c1S(=O)(=O)N1CCCC(C(=O)NCC2CCCO2)C1 (stereo not given)	.	.	.	9.3µM
CCN(CC)C(=O)C1CCCN(C(=O)Nc2ccc3nsnc3c2)C1 (stereo not given)	/	.	31.6µM	?
Cc1cccc(C(=O)NCC(=O)NC2CCC(C)CC2)c1 (stereo not given)	.	.	?	.
Cc1cccc(C)c1-n1nnnc1C1(C)CCC(=O)N1Cc1cccc(C(F)(F)F)c1 (stereo not given)	/	.	/	/
Cc1cccc(N/N=C(\C=N\N)C(=O)c2ccc(Br)cc2)c1	12µM	/	/	.
COc1ccc(C2=NOC(C)(c3nnc(Cc4ccccc4)o3)C2)cc1 (stereo not given)	/	.	?	/
O=S(=O)(c1cccc(F)c1)N1CCN(Cc2cc3c(cc2Br)OCCO3)CC1	9.28µM	.	.	?
Cc1cccc2sc(NNC(=O)c3cc(-c4cccs4)nc4ccccc34)nc12	?	.	?	4.15µM
NNC(=O)c1cc(-c2cccs2)nc2ccccc12	?	.	.	.
COc1ccc(NC(=O)C2CCCCN2S(=O)(=O)c2ccccc2)cc1S(=O)(=O)N1CCOCC1 (stereo not given)	/	.	.	/
C/C(=N/NS(=O)(=O)c1ccc(Cl)cc1)c1ccc2c(c1)OCO2	/	.	.	/
CCOc1ccc2[nH]c(=O)c(CN(CCCN3CCOCC3)C(=O)Nc3ccc(F)cc3)cc2c1	/	.	.	/
Oc1ccc(N2CCN(Cc3cc4c(cc3Br)OCCO4)CC2)cc1	11.7µM	.	.	13.1µM
N=C1SC(c2ccccc2)C(=O)N1c1ncc(Cc2ccccc2Cl)s1 (stereo not given)	?	.	.	?
C#CCn1c2ccccc2c2nc3ccccc3nc21	.	.	.	?
CCc1nonc1NC(=O)c1oc2cc(Br)ccc2c1C	9.28µM	.	.	?
CCOc1ccc(-n2c(N)c(-c3nc4ccccc4[nH]3)sc2=S)cc1	.	.	?	/
S=C(NCc1ccncc1)Nc1ccc(Cl)cc1	.	.	.	.
O=C(Nc1ccc(S(=O)(=O)N2CCOCC2)cc1)C1CCN(S(=O)(=O)c2ccccc2)CC1	?	.	?	2.9µM
COc1ccc(C(=O)Nc2ccccn2)cc1S(=O)(=O)N1CCOCC1	.	.	.	.
SMILES	Pf growth 48h	AMA1 RON2 block	HCV inh	Pf growth 96h
Cc1ccccc1NC(=O)Cc1nc(COC(=O)c2cccc([N+](=O)[O-])c2)cs1	.	.	.	4.15µM
CCCCn1cnc2cc(C)c(C)cc21	?	.	?	.
CC(CN1CCOCC1)OC(=O)c1cccc(Cl)c1 (stereo not given)	.	.	.	.
O=C(NC1CC1)c1cc(=S)[nH]c2ccccc12	/	.	?	/
O=C(CN1CCN(S(=O)(=O)c2ccc(Br)cc2)CC1)Nc1ccc(F)cc1	4.15µM	.	.	.
COc1ccc(CS(=O)(=O)CC2(O)CCN(C(=O)c3cccc(C(F)(F)F)c3)CC2)cc1	14.7µM	.	.	.
Cn1c(SCC(=O)Nc2cccnc2)nnc1-c1ccccc1F	.	.	.	.
Cc1cccc(NC(=O)C(c2ccccc2Cl)N2CCOCC2)c1 (stereo not given)	11.7µM	.	.	14.7µM
COc1ccc(OCc2ccc(/C=N\NC(=O)c3sccc3C)o2)cc1	.	.	.	.
Cc1onc(-c2ccccc2Cl)c1C(=O)NCc1ccc2c(c1)cc(C)n2C	10µM	.	?	?
Cc1ccc(C)c(S(=O)(=O)N2CCC3(CC2)OCCN3S(=O)(=O)c2cccs2)c1	?	.	.	?
Fc1ccc(N2CCN(Cc3cc4c(cc3Br)OCO4)CC2)cc1	.	?	.	?
CCOC(=O)C1=C(C)N=C2SC(C)C(=O)N2C1c1ccc(C(=O)OC)cc1 (stereo not given)	.	.	.	3.7µM
CC(=O)Nc1ccc(NC(=O)CSc2nnc(-c3ccco3)o2)cc1	.	.	.	?
N#Cc1ccc(C23CC4(C2)[C@H](CN(CC2CCCCC2)[C@@H]4c2ccccc2)C3c2ccc(C(F)(F)F)cc2)cc1 (stereo not given in full)	10µM	/	/	?
CN(C)Cc1c(O)ccc2c1O/C(=C\C=C\c1ccccc1)C2=O	1.7µM	.	.	.
O=C(O)c1cccc(S(=O)(=O)Nc2ccc3c(c2)CCC3)c1	.	.	.	4.1µM
O=C(NC[C@@H]1CC[C@@H](Cc2ccc(-c3ccccc3)cc2)O1)Nc1ccc(Br)cc1	/	.	5.01µM	/
COc1cccc(N/C=C/c2onc(C)c2[N+](=O)[O-])c1	.	.	.	.[1.15 µM]
COC(=O)c1cc(OC)nc2ccc(Br)cc12	?	.	11.2µM	?
CN(C)CCNC(=O)C(c1ccccc1)c1ccccc1	?	.	.	.
Oc1ccccc1CNc1nc2ccccc2n1CCN1CCCCC1	2.9µM	.	.	.
COc1ccc(-c2nc3c(Br)c(N)c(Br)cc3o2)cc1	2.33µM	.	?	?
COc1ccc(S(=O)(=O)N2CCC3(CC2)OCCN3S(=O)(=O)c2cccs2)cc1OC	?	.	?	9.3µM
CC(C)C[C@@]12C(=O)N(c3cccc(F)c3)C(=O)N1[C@H](c1ccc(F)cc1)[C@@H]1C(=O)N(C3CCCCC3)C(=O)[C@@H]12	10.4µM	.	.	?
SMILES	Pf growth 48h	AMA1 RON2 block	HCV inh	Pf growth 96h
O=C(Cc1csc(Nc2nc(=S)[nH]c3ccccc23)n1)N1CCN(c2cccc(Cl)c2)CC1	?	.	11µM	.
CCOC(=O)[C@]12CCCC=C1N(Cc1ccc(Cl)cc1Cl)C(=O)[C@H](CC(=O)N1CCSCC1)C2	/	.	/	/
Cc1cc(NC(=O)CCN2C(=O)C3C4CCC(C4)C3C2=O)cc(C)c1Br (stereo not given)	.	.	?	0.93µM
c1ccc(COC2CCCN(Cc3nc(-c4cnccn4)no3)C2)cc1 (stereo not given)	.	.	.	?
O=C(O)c1cccc(S(=O)(=O)N2CCCC2)c1	.	.	/	.
O=C(Oc1ccc(/C=N/NC(=O)c2ccccc2F)cc1)c1ccccc1	.	.	.	?
Cc1ccc(Cn2c(SCCN3CCCCC3)nc3c2c(=O)n(C)c(=O)n3C)cc1	.	.	13µM	?
